Results on 46 compounds are retold here after ChEMBL document CHEMBL3988442, “University of Dundee, Small-Polar-MMV Screening Library” (2021).

The target in experiment [1] is T1, Aspartate--tRNA(Asp/Asn) ligase (Mycobacterium tuberculosis (strain ATCC 25618 / H37Rv)) (UniProt P9WFW3). Note: in the data most compounds retested in dose-response had high values.
T1 sequence (whole entry): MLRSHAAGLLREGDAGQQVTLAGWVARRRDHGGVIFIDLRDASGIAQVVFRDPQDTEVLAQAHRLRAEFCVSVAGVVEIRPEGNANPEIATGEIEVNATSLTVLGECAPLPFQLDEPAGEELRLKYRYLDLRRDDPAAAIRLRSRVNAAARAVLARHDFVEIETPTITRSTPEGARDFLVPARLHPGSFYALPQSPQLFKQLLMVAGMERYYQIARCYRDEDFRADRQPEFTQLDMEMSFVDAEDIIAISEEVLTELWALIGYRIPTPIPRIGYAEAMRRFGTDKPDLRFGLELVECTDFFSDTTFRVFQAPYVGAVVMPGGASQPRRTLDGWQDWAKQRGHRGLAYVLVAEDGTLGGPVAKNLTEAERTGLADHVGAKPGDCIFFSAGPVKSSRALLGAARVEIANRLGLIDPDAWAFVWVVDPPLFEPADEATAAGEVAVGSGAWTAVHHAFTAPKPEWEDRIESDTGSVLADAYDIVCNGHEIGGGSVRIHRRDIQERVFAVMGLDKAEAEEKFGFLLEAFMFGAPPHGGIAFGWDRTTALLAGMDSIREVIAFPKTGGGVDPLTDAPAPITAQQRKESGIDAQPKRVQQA
The experiment can be described thus: Assay for Asp RNA synthetase-1 from Mycobacterium tuberculosis. Type of experiment: functional. More on the design: scale not given: direction of the effect not stated beside the values. The settings on record: 30 µM.

In experiment [2] the target is Shiga toxin 2 (Escherichia coli O157:H7) (UniProt P09385+P09386). The experiment is described as follows: E. coli 0.157:H7 Shiga Toxin SOP - stx2 screening assay. In kind it is functional. Also noted: scale not given: direction of the effect not stated beside the values. The settings on record: 30 µM.

On to `CCOc1ccc(S(=O)(=O)NCc2cccnc2N(C)C)cc1`, for which the Percent Effect in experiment [1] is 1.46%; in experiment [2], -16.7%.

Regarding `CNc1cc(N2CCCC2CNCc2c[nH]nc2C(C)(C)C)ncn1` (configuration not stated), the Percent Effect in experiment [1] is 1.25%; in experiment [2] it was -11.5%.

`CN(C)CCN(Cc1ccc(Cl)cc1)C(=O)c1cc[nH]n1`: the Percent Effect in experiment [1] is -3.79%; in experiment [2], 9.32%.

Regarding `O=C(c1cnco1)N1C[C@@H]2CC[C@H](Oc3ccccc3F)[C@@H]2C1`, the Percent Effect in experiment [1] was -1.03%; in experiment [2], -75.8%.

On to `Cc1ncc(CN(C)C2CCCN(Cc3noc(C4CC4)n3)C2)s1` (configuration not stated), for which the figures for the Percent Effect in experiment [1] and in experiment [2] were -2.9% and 11.1%, respectively.

Regarding `COc1cccc(CN2CCC3(CCN(C(=O)[C@H]4CCCO4)CC3)C2)c1`, the Percent Effect in experiment [1] is 2.09%; in experiment [2], -47.5%.

For the compound `Cn1cc(N2CC3(COCCN(Cc4ccsc4)C3)OCC2=O)cn1` (configuration not stated), the figures for the Percent Effect in experiment [1] and in experiment [2] were 13.7% and -3.88%, respectively.

Turning to `Cc1nc(N2CCCC2)nc2c1CCN(C(=O)CC1CC1)CC2`, the Percent Effect in experiment [1] is -1.6%; in experiment [2] it was -20.8%.

As to `Cc1nc(C)n(CC2CCCN2CC(=O)Nc2cc(C(C)C)no2)n1` (configuration not stated), the values for the Percent Effect in experiment [1] and in experiment [2] were 3.17% and 27.8%, respectively.

In the case of `COc1nc(C)cc(C)c1CNC(=O)N(C)Cc1cnn(C)c1`, the values for the Percent Effect in experiment [1] and in experiment [2] were 4.2% and 6.51%, respectively.

As to `CCNC(=O)[C@@H]1C[C@@H](NC(=O)Cc2ccccn2)CN1CCCSC`, the Percent Effect in experiment [1] was -0.228%; in experiment [2], -40.5%.

On to `CC(=O)N1CCN(c2cc(-c3ccccc3)nc3c(C)c(C)nn23)CC1`, for which the results for the Percent Effect in experiment [1] and in experiment [2] were 2.46% and -33.1%, respectively.

In the case of `O=C(c1ccc(Br)o1)N1CCCCC1Cn1cccn1` (configuration not stated), the Percent Effect in experiment [1] is 4.78%; in experiment [2] it was -8.55%.

Take `O=C(O)C1(Cc2cccc(-c3ccc(F)c(F)c3)c2)CCOCC1`: the figures for the Percent Effect in experiment [1] and in experiment [2] were 4.93% and 7.92%, respectively.

Consider `O=C(Cn1ccc2ccc(Br)cc21)NC[C@@H]1CCCN2CCCC[C@H]12`, for which the Percent Effect is -3.66% in experiment [1] and -42.1% in experiment [2].

For `CC(C)c1nccn1-c1cccc(C2CCCN2S(=O)(=O)N(C)C)n1` (configuration not stated), the Percent Effect came out at 8.78% in experiment [1] and 0.999% in experiment [2].

Turning to `CN(Cc1cccc(F)c1)C(=O)CN1CCOC(Cn2cccn2)C1` (configuration not stated), the Percent Effect in experiment [1] is -0.139%; in experiment [2] it was 0.15%.

`Cc1noc(C(C)C)c1C(=O)NCCCN1CCCC1`: the values for the Percent Effect in experiment [1] and in experiment [2] were 5.49% and -21.7%, respectively.

For `Cc1cnn(CC(C)NCc2nc(-c3cccnc3)no2)c1` (configuration not stated), the values for the Percent Effect in experiment [1] and in experiment [2] were 1% and -15.5%, respectively.

Turning to `O=c1cc(Cn2ccnc2)nc2n1CCCN(Cc1ccsc1)C2`, the values for the Percent Effect in experiment [1] and in experiment [2] were -0.029% and -13.8%, respectively.

On to `CNc1cc(N2CCCC2CNCc2cnc(C)cn2)ncn1` (configuration not stated), for which the Percent Effect is -0.989% in experiment [1] and -46% in experiment [2].

For the compound `Cc1ncccc1CNCC1CCN(CC(O)c2ccccc2)CC1` (configuration not stated), the Percent Effect in experiment [1] is 0.218%; in experiment [2] it was -34.9%.

For the compound `Cc1cnn(CCNCC(O)COc2c(C)ccc(C)c2C)c1` (configuration not stated), the values for the Percent Effect in experiment [1] and in experiment [2] were 1.91% and -6.89%, respectively.

Take `O=C(NCCNC(=O)N1CCC(c2ccccc2)C1)C1CC1` (configuration not stated): the Percent Effect in experiment [1] was -0.747%; in experiment [2], -19.2%.

As to `Cn1cc(C(=O)N2CCCC(Cc3nccs3)C2)cn1` (configuration not stated), the Percent Effect in experiment [1] stood at 2.4%; in experiment [2], 14.9%.

With `CC(C)N(C)Cc1cn2c(n1)CN(C(=O)Cc1ccsc1)CC2`, the Percent Effect was 2.92% in experiment [1] and -5.19% in experiment [2].

As to `O=C(COCC1CC1)N1CCCC(n2ccnc2)C1` (configuration not stated), the results for the Percent Effect in experiment [1] and in experiment [2] were 0.946% and -26.2%, respectively.

For the compound `Cc1cnn(CC2CCCN2C(=O)c2cc3c(F)cccc3[nH]2)c1` (configuration not stated), the Percent Effect is 4.86% in experiment [1] and -37.3% in experiment [2].

With `Cc1cnn(C2CCCN(C(=O)c3cn4cccnc4n3)C2)c1` (configuration not stated), the Percent Effect in experiment [1] is -0.409%; in experiment [2] it was 8.96%.

As to `COC(=O)c1ccc(C2CC(=O)Oc3cc(C)[nH]c(=O)c32)cc1` (configuration not stated), the Percent Effect is -5.75% in experiment [1] and -8.85% in experiment [2].

`CCC(NC(=O)C1CCN(S(C)(=O)=O)CC1)c1ccc(OC)c(C)c1` (configuration not stated): the Percent Effect in experiment [1] is -5.17%; in experiment [2], -11.6%.

On to `Cc1nc(CN(C)C2CCN(CC3CCCCC3)C2)no1` (configuration not stated), for which the Percent Effect is -2.62% in experiment [1] and -9.5% in experiment [2].

Consider `O=C(CC1CN(Cc2ccccc2)CCO1)NC1CCCC1` (configuration not stated), for which the Percent Effect in experiment [1] was -3.53%; in experiment [2] it was 1.42%.

`O=C1CC2(CCCCC2)CC(=O)N1CC(O)COCc1ccc(Cl)cc1` (configuration not stated): the Percent Effect stood at 0.607% in experiment [1] and 11% in experiment [2].

Turning to `Cn1ncc2c(=O)[nH]c(N3CCN(C(=O)c4ccsc4)CC3)nc21`, the Percent Effect in experiment [1] is 1.3%; in experiment [2], 13.3%.

For `COc1c(C2CCCN2CC(=O)Nc2cc(C)no2)c(C)nn1C` (configuration not stated), the values for the Percent Effect in experiment [1] and in experiment [2] were 2.74% and 12.9%, respectively.

As for `c1ccc2cc(OCCN3CCOC(Cn4cncn4)C3)ccc2c1` (configuration not stated), the results for the Percent Effect in experiment [1] and in experiment [2] were -2.92% and -29.2%, respectively.

As for `CC(=O)N1CCN(C(=O)C2SCCc3sccc32)CC1` (configuration not stated), the Percent Effect is -0.324% in experiment [1] and -46% in experiment [2].

Regarding `Cc1cc(C)c(CNC(=O)NCc2ccc3c(c2)CCC3)c(=O)[nH]1`, the Percent Effect is -4.97% in experiment [1] and 32.4% in experiment [2].

Turning to `COc1cccc(CN2CCCCCC2c2cccs2)c1O` (configuration not stated), the Percent Effect is 0.335% in experiment [1] and -75.8% in experiment [2].

Turning to `Cn1cc(CN2C[C@@H]3COC[C@]3(COc3ccc(C#N)cn3)C2)cn1`, the Percent Effect was 3.33% in experiment [1] and -7.69% in experiment [2].

Regarding `CCCS(=O)(=O)N1CCN(c2cc(-n3nc(C)cc3C)nc(C)n2)CC1`, the Percent Effect in experiment [1] is -3.15%; in experiment [2] it was -4.71%.

Turning to `CCOC[C@@H]1CCC[C@@]12CN(Cc1nccs1)CCO2`, the figures for the Percent Effect in experiment [1] and in experiment [2] were -0.28% and 13.3%, respectively.

In the case of `CCc1nc(NCCCn2cccn2)c2c(n1)c(C)nn2C`, the Percent Effect in experiment [1] is -0.755%; in experiment [2], -14.3%.

Regarding `Cc1ccc(CN2CC[C@H]3[C@@H]2CCC(=O)N3CCN2CCCC2)s1`, the Percent Effect was 2.78% in experiment [1] and -33.4% in experiment [2].

`Cc1nc(C(C)C)sc1C(=O)NS(=O)(=O)c1ccc(C#N)cc1`: the values for the Percent Effect in experiment [1] and in experiment [2] were -3.09% and 0.0303%, respectively.
